From PubChem BioAssay come the findings set out here.

Active and inactive are the calls of the source.

For test [1], the system named is XIP peptide (Xip251-270) binding. In words: XIP fragment 251-270 binding compounds – biochemical, small-molecule microarray, fluorescence 635/667 nm, 0.1 µg/mL protein, primary screen (AID 1182). The note with it: fluorescent protein binding, 635 nm, higher = more signal, called active from +8 up or from −8 down.
A further test deals with XIP peptide (Xip251-270). As to the kind of experiment: compounds binding XIP fragment 251-270 – biochemical, small-molecule microarray, fluorescence 635/667 nm, 0.5 µg/mL protein, primary screen (AID 1183). The note with it: fluorescence 635 nm, higher = more signal.
Test [2] is described as follows: blood-stage malaria parasite viability loss – strain 3D7, DAPI fluorescence, 100 nL, primary screen (AID 1184).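 Note: parasites grown inside human red blood cells in medium with human serum.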 The note with it: P. falciparum 3D7 growth, 3 d, higher = more signal.
The target of test [3] is Homeobox protein Hox-A13 (Mus musculus) (UniProt Q62424). As to the kind of experiment: disruptors of Hoxa13 oligonucleotide interaction – biochemical, fluorescence polarization, labeled oligonucleotide, primary screen (AID 1185). Conditions: Hoxa13:DNA binding, 15 min, higher = more signal, called active from +8 up or from −8 down. (Fluorescence polarisation rises when a labelled molecule tumbles more slowly, as on binding a larger partner.)
Sequence of Homeobox protein Hox-A13 (Mus musculus) (Q62424 whole entry, looked up): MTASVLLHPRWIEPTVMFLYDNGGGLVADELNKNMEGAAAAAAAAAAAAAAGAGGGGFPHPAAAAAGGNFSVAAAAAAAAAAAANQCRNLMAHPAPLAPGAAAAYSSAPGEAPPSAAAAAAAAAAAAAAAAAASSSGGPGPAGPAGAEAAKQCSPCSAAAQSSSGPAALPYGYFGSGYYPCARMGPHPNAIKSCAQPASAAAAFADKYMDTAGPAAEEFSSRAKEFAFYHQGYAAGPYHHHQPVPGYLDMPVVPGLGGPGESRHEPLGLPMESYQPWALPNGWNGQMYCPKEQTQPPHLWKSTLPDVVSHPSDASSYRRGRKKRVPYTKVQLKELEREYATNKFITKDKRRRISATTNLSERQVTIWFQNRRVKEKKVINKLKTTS

As to `CO[C@H]1COC(=O)[C@H](Cc2ccccc2)NC(=O)CC=C[C@@H](C)[C@H](OC)COC(=O)CC=C[C@@H]1C`, the composite z-score is -0.707 (inactive) in test [1] and 0.0418 in the test with XIP peptide (Xip251-270). The z-score is 0.0348 in test [2] and 1.05 (inactive) in test [3].

Consider `Cc1ccc(S(=O)(=O)N[C@H]2COC(=O)CC=C[C@H](C)COC(=O)N[C@@H](C)C(=O)CC=C[C@@H]2C)cc1`, for which the composite z-score in test [1] was -0.478 (inactive); in the test with XIP peptide (Xip251-270) it was 0.619. In addition, the z-score was -1.23 in test [2] and -1.11 (inactive) in test [3].

Take `CO[C@H]1COC(=O)[C@H](C)NC(=O)CC=C[C@@H](C)[C@H](NS(=O)(=O)c2ccc(C)cc2)COC(=O)CC=C[C@@H]1C`: the composite z-score in test [1] is -0.132 (inactive); in the test with XIP peptide (Xip251-270) it was 0.407. Further, the z-score in test [2] was -0.266; in test [3] it was -1.62 (inactive).

`CO[C@H]1COC(=O)CC=C[C@@H](C)COC(=O)[C@@H](C)NC(=O)CC=C[C@@H]1C`: the figures for the composite z-score (in test [1]; in the test with XIP peptide (Xip251-270)) were 0.89 (inactive) and 0.405, respectively. Further, the z-score in test [2] is -0.437; in test [3], 0.382 (inactive).

Regarding `C=CCc1cccc([C@H]2N[C@H](C(=O)O)CC[C@@H]2C)c1`, the composite z-score was 0.517 (inactive) in test [1] and 0.921 in the test on XIP peptide (Xip251-270). The z-score is -0.441 in test [2] and 0.811 (inactive) in test [3].

`COc1cccc([C@@H]2[C@@H](C)CC[C@H]3C(=O)N(C)[C@@H](C(C)C)C(=O)N23)c1`: the composite z-score in test [1] was -0.297 (inactive); in the test with XIP peptide (Xip251-270), 0.247. Moreover, the values for the z-score in test [2] and in test [3] were 0.451 and -0.0898 (inactive), respectively.

In the case of `CCN1C(C)=C(C(=O)OC)[C@@H](c2ccccc2)N2C(=O)[C@@]3(C(=O)OC)O[C@@]12[C@@H]1C(=O)N(C)C(=O)[C@@H]13`, the results for the composite z-score (in test [1]; in the test with XIP peptide (Xip251-270)) were 1.38 (inactive) and 0.87, respectively. The z-score in test [2] is -0.138; in test [3], -0.663 (inactive).

For the compound `COc1cccc([C@H]2N[C@H](C(=O)O)CC[C@@H]2C)c1`, the figures for the composite z-score (in test [1]; with XIP peptide (Xip251-270)) were 0.253 (inactive) and -0.567, respectively. The z-score in test [2] was -1.4; in test [3], 3.05 (inactive).

For `CO[C@H]1COC(=O)[C@@H](C)COC(=O)[C@H](Cc2ccccc2)NC(=O)CC=C[C@H]1C`, the composite z-score in test [1] is -0.0968 (inactive); in the test on XIP peptide (Xip251-270) it was 0.172. Also, the z-score in test [2] was -0.178; in test [3], 0.485 (inactive).

With `CSCC[C@@H]1NC(=O)CC=C[C@@H](C)COC(=O)[C@H](CCSC)NC(=O)CC=C[C@@H](C)COC1=O`, the composite z-score in test [1] was 0.223 (inactive); with XIP peptide (Xip251-270) it was -0.467. Moreover, the z-score in test [2] was -0.145; in test [3], 1.03 (inactive).

As for `CO[C@H]1COC(=O)CC=C[C@H](C)COC(=O)[C@@H](OCc2ccccc2)C=C[C@@H]1C`, the composite z-score in test [1] is 0.225 (inactive); with XIP peptide (Xip251-270) it was 0.547. Further, the z-score in test [2] was -1.58; in test [3], 1.89 (inactive).

Take `CO[C@@H]1COC(=O)[C@H](C)NC(=O)CC=C[C@@H](C)[C@H](NS(=O)(=O)c2ccc(C)cc2)COC(=O)CC=C[C@@H]1C`: the composite z-score was -0.44 (inactive) in test [1] and -0.507 in the test on XIP peptide (Xip251-270). Also, the z-score in test [2] is 0.635; in test [3], 0.769 (inactive).

On to `C#CCCCON=C1C[C@@H](O)[C@@H](O)[C@@H]2[C@@H]3C(=O)N(Cc4ccc5c(c4)OCO5)C(=O)[C@@H]3CC[C@@H]12`, for which the composite z-score was 0.32 (inactive) in test [1] and 0.104 in the test with XIP peptide (Xip251-270). For the same compound, the results for the z-score in test [2] and in test [3] were -0.0159 and -0.476 (inactive), respectively.

Regarding `C[C@@H]1C=CCC(=O)OC[C@H]2O[C@@H](C=C[C@@H]2O)[C@H](C)C=CCC(=O)OC[C@H]2O[C@H]1C=C[C@@H]2O`, the results for the composite z-score (in test [1]; with XIP peptide (Xip251-270)) were 0.424 (inactive) and 0.466, respectively. Further, the values for the z-score in test [2] and in test [3] were -2.25 and -1.31 (inactive), respectively.

Consider `CO[C@H]1COC(=O)[C@@H](Cc2ccccc2)NC(=O)[C@@H](C)COC(=O)CC=C[C@@H]1C`, for which the composite z-score is -0.404 (inactive) in test [1] and 0.43 in the test on XIP peptide (Xip251-270). The z-score in test [2] is -0.0923; in test [3], -0.866 (inactive).

For the compound `COC(=O)C1=C(C)N(Cc2ccccc2)c2c(C(=O)OC)c(C(=O)OC)c(C(=O)OC)c(=O)n2[C@@H]1c1ccccc1`, the composite z-score in test [1] was 0.17 (inactive); with XIP peptide (Xip251-270) it was -0.0775. In addition, the z-score in test [2] is 0.149; in test [3], -2.2 (inactive).

As to `COc1cccc([C@@H]2[C@@H](C)CC[C@H]3C(=O)N4[C@H](c5cccc(OC)c5)[C@@H](C)CC[C@H]4C(=O)N23)c1`, the composite z-score in test [1] was -0.142 (inactive); in the test on XIP peptide (Xip251-270) it was 0.379. Besides, the values for the z-score in test [2] and in test [3] were 0.137 and -1.96 (inactive), respectively.

Consider `CCN1C(C)=C(C(=O)OC)[C@@H](c2ccccc2)N2C(=O)[C@](O)(C(=O)OC)[C@@H](c3ccccc3)C(C(=O)c3ccccc3)=C12`, for which the composite z-score is -0.176 (inactive) in test [1] and 0.283 with XIP peptide (Xip251-270). In addition, the results for the z-score in test [2] and in test [3] were 0.245 and -4.23 (inactive), respectively.

Turning to `CCN1C(C)=C(C(=O)OC)[C@@H](c2ccccc2)N2C(=O)[C@](O)(C(=O)OC)[C@@H](c3ccccc3)C(C(C)=O)=C12`, the results for the composite z-score (in test [1]; with XIP peptide (Xip251-270)) were -0.192 (inactive) and -1.35, respectively. Also, the results for the z-score in test [2] and in test [3] were -1.56 and -1.27 (inactive), respectively.

On to `CO[C@H]1COC(=O)[C@H](C)NC(=O)CC=C[C@@H](C)[C@H](NS(=O)(=O)c2ccc(C)cc2)COC(=O)[C@@H](OCc2ccccc2)C=C[C@@H]1C`, for which the composite z-score was -0.253 (inactive) in test [1] and 0.72 in the test with XIP peptide (Xip251-270). Also, the z-score in test [2] was -0.569; in test [3], -1.21 (inactive).

As for `CCN1C(C)=C(C(=O)OC)[C@@H](c2ccccc2)N2C(=O)[C@@]3(C(=O)OC)O[C@@]12[C@@H]1C(=O)N(c2ccccc2)C(=O)[C@@H]13`, the values for the composite z-score (in test [1]; in the test with XIP peptide (Xip251-270)) were 0.357 (inactive) and 0.9, respectively. Moreover, the z-score in test [2] was -0.425; in test [3], -0.559 (inactive).

As for `CO[C@H]1COC(=O)[C@@H](C)NC(=O)CC=C[C@@H](C)[C@H](OC)COC(=O)CC=C[C@@H]1C`, the figures for the composite z-score (in test [1]; with XIP peptide (Xip251-270)) were 0.649 (inactive) and 0.517, respectively. Also, the z-score in test [2] was -0.243; in test [3], 0.334 (inactive).

Turning to `CO[C@H]1COC(=O)[C@H](C)COC(=O)[C@H](Cc2ccccc2)NC(=O)CC=C[C@H]1C`, the figures for the composite z-score (in test [1]; in the test on XIP peptide (Xip251-270)) were -0.454 (inactive) and 0.613, respectively. Further, the z-score in test [2] was 0.724; in test [3], 0.57 (inactive).
